Measured values: PubChem BioAssay (NCATS)
Records with an inconclusive call do not appear. Active and inactive are the calls of the source. Calls follow the shape of the dose curve; as a rule, active = well fitted inhibition curve with a large enough effect; inconclusive = small, poorly fitted or top-dose-only effect; inactive = flat fitted curve, though single readings scatter.

Experiments:
Experiment in all cases: qHTS profiling for inhibitors of Plasmodium falciparum proliferation (AID 504749); also: nearly all actives have a fitted effect of over 60% in size
Settings in all cases: P. falciparum in erythrocytes, SYBR Green DNA, 72 h; series mostly up to 28.7 µM
P94_40 = tested on: P94_40
Procedure, shortened: (§1)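 Three-day growth assay of blood-stage parasites in erythrocytes (0.3% parasitemia, 2.5% hematocrit) at 37 C, 5% CO2, quantified by SYBR Green DNA staining after overnight detergent lysis.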

PC15 = tested on: PC15
Procedure, shortened: as §1

PC26 = tested on: PC26
Procedure, shortened: as §1

PC49 = tested on: PC49
Procedure, shortened: as §1

SC27B = tested on: SC27B
Procedure, shortened: as §1

TAB109 = tested on: TAB109
Procedure, shortened: as §1

TAB113 = tested on: TAB113
Procedure, shortened: as §1

TAB165 = tested on: TAB165
Procedure, shortened: as §1

W2 = tested on: W2
Procedure, shortened: as §1

PAD = tested on: PAD
Procedure, shortened: as §1

Measured: Potency
Potency is read from the fitted curve at half-maximal effect.

CSc1nc2cc(Oc3cccc(Cl)c3Cl)c(Cl)cc2[nH]1
active: P94_40 10 µM | PC15 8.91 µM | PC26 5.36 µM | PC49 12.6 µM | SC27B 12.6 µM | TAB109 7.94 µM | TAB113 8.91 µM | TAB165 7.94 µM | W2 6.75 µM

CC[C@H]1OC(=O)[C@H](C)[C@@H](O[C@H]2C[C@@](C)(OC)[C@@H](O)[C@H](C)O2)C(C)[C@@H](O[C@@H]2O[C@H](C)C[C@H](N(C)C)[C@@H]2O)[C@](C)(OC)C[C@@H](C)C(=O)[C@H](C)[C@@H](O)[C@]1(C)O (stereo partly specified)
active: W2 3.79 µM
not listed: PC15 | PC26
inactive: all other assays above

CCN(CC)CCC(=O)N1c2ccccc2Sc2ccc(C(F)(F)F)cc21
active: W2 5.36 µM
not listed: PC15 | PC26 | TAB109
inactive: all other assays above

c1ccc2c(c1)Sc1ccccc1N2CCN1CCCC1
active: P94_40 7.94 µM | PAD 7.94 µM | PC15 11.2 µM | PC26 12 µM | SC27B 8.91 µM | TAB109 8.91 µM | TAB113 5.01 µM | TAB165 7.08 µM | W2 1.69 µM

CN1CCc2c(c3ccccc3n2Cc2ccccc2)C1
active: W2 2.56 µM
not listed: P94_40 | PC26 | TAB165
inactive: all other assays above

CNC(=O)[C@H](Cc1c[nH]c2ccccc12)NC(=O)[C@@H](CC(=O)NO)CC(C)C
inactive: PC15 | PC26 | PC49 | SC27B | TAB113
active: W2 15.1 µM

CCCCCCCCCCCCCCCCOCCOCCOCCOCCOCCOCCOCCOCCOCCOCCOCCOCCOCCOCCOCCOCCOCCOCCOCCOCCO
active: PC15 11.2 µM | PC49 12.6 µM | TAB109 12.6 µM | TAB165 14.1 µM | W2 6.75 µM

CCN(CC)CCC(=O)N1c2ccccc2Sc2ccc(Cl)cc21
active: P94_40 5.01 µM | PC49 11.2 µM | W2 3.38 µM

COc1ccc2c(=O)c(C)c(-c3ccccc3)oc2c1CN(C)C
active: W2 6.75 µM
not listed: P94_40
inactive: all other assays above

Cn1c(=O)c2c(ncn2CCOC(=O)C(C)(C)Oc2ccc(Cl)cc2)n(C)c1=O
inactive: PC15 | PC26 | PC49 | SC27B | TAB113 | W2

N[C@@H](Cc1cc(I)c(Oc2ccc(O)c(I)c2)c(I)c1)C(=O)O
active: W2 9.53 µM
inactive: PC49

Cn1c(O)c(N=NC(N)=S)c2ccccc21
inactive: PC15 | PC26 | PC49

N#Cc1ccc2c(c1)N(CCCN1CCC(O)CC1)c1ccccc1S2
active: W2 4.26 µM
inactive: PC49

CCOc1cc(-c2nccc3cc(OC)c(OC)cc23)cc(OCC)c1OCC
active: W2 15.1 µM
inactive: TAB109

C[C@@](Cc1ccc(O)c(O)c1)(NN)C(=O)O
not listed: P94_40
inactive: all other assays above

CC(CN(C)C)CN1c2ccccc2Sc2ccc(C(F)(F)F)cc21 (stereo unspecified)
active: P94_40 5.01 µM | TAB165 12.6 µM | W2 0.426 µM

C/C(=C\C(=O)OCCCCCCCCC(=O)O)C[C@@H]1OC[C@H](C[C@@H]2O[C@H]2[C@@H](C)[C@H](C)O)[C@@H](O)[C@H]1O
inactive: PC15
active: P94_40 0.141 µM | TAB109 0.141 µM | W2 0.19 µM

CC/C=C\C/C=C\C/C=C\CCCCCCCC(=O)O
not listed: PC26 | TAB165 | PAD
inactive: all other assays above

CC(=O)N=c1sc(S(N)(=O)=O)nn1C
not listed: P94_40
inactive: all other assays above

CC[C@H]1OC(=O)[C@H](C)[C@@H](O[C@H]2C[C@@](C)(OC)[C@@H](O)[C@H](C)O2)[C@H](C)[C@@H](O[C@@H]2O[C@H](C)C[C@H](N(C)C)[C@H]2O)[C@](C)(O)C[C@@H](C)CN(C)[C@H](C)[C@@H](O)[C@]1(C)O
inactive: PC26 | PC49
active: P94_40 2.51 µM | TAB109 1 µM | TAB113 12.6 µM | TAB165 7.94 µM | W2 0.426 µM

O=P(O)(O)OP(=O)(O)O
active: W2 13.5 µM
inactive: PC15 | PC49 | TAB109

NC(=O)CC[C@@H]1NC(=O)[C@H](Cc2ccccc2)NC(=O)[C@H](Cc2ccc(O)cc2)NC(=O)[C@@H](N)CSSC[C@@H](C(=O)N2CCC[C@H]2C(=O)N[C@@H](CCCN=C(N)N)C(=O)NCC(N)=O)NC(=O)[C@H](CC(N)=O)NC1=O
inactive: PC15 | PC49 | SC27B
active: W2 8.49 µM

NC(=O)C1c2ccccc2CCc2ccccc21
not listed: P94_40
inactive: all other assays above

O=[N+]([O-])c1c(Cl)cccc1-c1c[nH]cc1Cl
not listed: P94_40 | W2
inactive: all other assays above

CN(C)CCC=C1c2ccccc2C(C)(C)c2ccccc21
inactive: PC49 | SC27B
active: W2 3.38 µM

O=C(c1cc2ccccc2o1)N1CCN(Cc2ccccc2)CC1
active: TAB109 8.91 µM | TAB165 11.2 µM
inactive: P94_40 | PC15 | PC49

C=CC[N+]1([C@H]2C[C@H]3[C@@H]4CC[C@H]5C[C@H](O)[C@@H](N6CCOCC6)C[C@]5(C)[C@H]4CC[C@]3(C)[C@H]2OC(C)=O)CCCC1
active: P94_40 8.91 µM | TAB109 6.31 µM | W2 5.36 µM
inactive: PC15 | PC49

CCCC(CCC)C(=O)OC1C[C@H]2CC[C@@H](C1)[N+]2(C)C (stereo partly specified)
inactive: PC49
active: SC27B 12.6 µM

O=C(OC1C[C@@H]2CC3C[C@H](C1)N2CC3=O)c1c[nH]c2ccccc12 (stereo partly specified)
inactive: P94_40 | SC27B | TAB113

N=C(N)c1ccc(/C=C/c2ccc(C(=N)N)cc2O)cc1
active: P94_40 8.91 µM | PC15 12.6 µM | PC26 8.49 µM | SC27B 10 µM | TAB109 17.8 µM | TAB113 3.98 µM | TAB165 4.47 µM

Cc1cc(-c2ccc(N=Nc3c(S(=O)(=O)O)cc4cc(S(=O)(=O)O)cc(N)c4c3O)c(C)c2)ccc1N=Nc1c(S(=O)(=O)O)cc2cc(S(=O)(=O)O)cc(N)c2c1O
inactive: PC15 | PC49 | SC27B | TAB113 | W2
active: TAB165 12.6 µM

CS(=O)(=O)c1ccc([C@@H](O)[C@@H](COC(=O)CN)NC(=O)C(Cl)Cl)cc1
active: TAB109 8.91 µM
not listed: P94_40 | TAB165 | W2
inactive: all other assays above

O=P(O)(O)CP(=O)(O)O
not listed: P94_40
inactive: all other assays above

OCc1ccccc1
active: PC15 10 µM | W2 5.36 µM

CC(C)=CCC/C(C)=C/C=C/C(C)=C/C=C/C(C)=C/C=C/C=C(C)/C=C/C=C(C)/C=C/C=C(\C)CCC=C(C)C
inactive: PC26 | TAB109 | TAB113

CN(C)C(=O)CCSC(SCCC(=O)O)c1cccc(/C=C/c2ccc3ccc(Cl)cc3n2)c1 (stereo unspecified)
inactive: PC15 | PC49
active: PAD 11.2 µM | W2 7.57 µM

CCOC(=O)C1=C(COCCN)NC(C)=C(C(=O)OC)C1c1ccccc1Cl (stereo unspecified)
not listed: P94_40 | TAB165 | W2
inactive: all other assays above

O=C(O)CCC/C=C\C[C@@H]1[C@@H](/C=C/[C@@H](O)COc2cccc(C(F)(F)F)c2)[C@H](O)C[C@@H]1O
not listed: P94_40 | PC26 | W2
inactive: all other assays above

CC(=O)c1ccc2c(c1)N(CCCN1CCN(CCO)CC1)c1ccccc1S2
active: P94_40 10 µM | PC15 11.2 µM | PC26 7.57 µM | PC49 11.2 µM | TAB109 7.08 µM | TAB165 11.2 µM | W2 5.36 µM

CC(C)CCCCCCc1ccc(O)cc1
inactive: PC15 | PC26 | PC49 | TAB109
active: P94_40 12.6 µM

CN1CCCC(CN2c3ccccc3Sc3ccccc32)C1 (stereo unspecified)
inactive: PC49
active: TAB109 11.2 µM | TAB165 12.6 µM | W2 3.38 µM

Oc1cccc(O)c1O
inactive: PC49 | SC27B | TAB109 | TAB113

O=c1n(CC2CO2)c(=O)n(CC2CO2)c(=O)n1CC1CO1 (stereo unspecified)
inactive: PC15 | PC26 | PC49 | SC27B | TAB113

C[C@H](CCCC(C)(C)O)[C@H]1CC[C@H]2[C@@H]3CC=C4C[C@@H](O)CC[C@]4(C)[C@H]3CC[C@]12C
not listed: P94_40
inactive: all other assays above
